# Results taken from PubChem BioAssay.
# Unmarked numbers belong to inactive results. Calls of active or inactive are those of the source.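 The calls were made as follows, unless noted: active = mean inhibition over 43.08%, the solvent-only control mean plus 3 SD; inactive = the rest.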
# Columns and labels:
# [1] = biological target: Nuclear receptor coactivator 3 (Homo sapiens) (UniProt Q9Y6Q9); assay: SRC3 coactivator transcriptional activity inhibitors, confirmation, cell-based, luminescence, quadruplicate (AID 588792); settings: HEK293 GAL4-SRC3 luciferase reporter, at 3.6 µM, stronger effect = higher value;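 also: 0% = DMSO treated cells and 100% = gossypol at 36 µM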
# Sequence of Nuclear receptor coactivator 3 (Homo sapiens) (Q9Y6Q9 whole entry, looked up, the tested form may be a part): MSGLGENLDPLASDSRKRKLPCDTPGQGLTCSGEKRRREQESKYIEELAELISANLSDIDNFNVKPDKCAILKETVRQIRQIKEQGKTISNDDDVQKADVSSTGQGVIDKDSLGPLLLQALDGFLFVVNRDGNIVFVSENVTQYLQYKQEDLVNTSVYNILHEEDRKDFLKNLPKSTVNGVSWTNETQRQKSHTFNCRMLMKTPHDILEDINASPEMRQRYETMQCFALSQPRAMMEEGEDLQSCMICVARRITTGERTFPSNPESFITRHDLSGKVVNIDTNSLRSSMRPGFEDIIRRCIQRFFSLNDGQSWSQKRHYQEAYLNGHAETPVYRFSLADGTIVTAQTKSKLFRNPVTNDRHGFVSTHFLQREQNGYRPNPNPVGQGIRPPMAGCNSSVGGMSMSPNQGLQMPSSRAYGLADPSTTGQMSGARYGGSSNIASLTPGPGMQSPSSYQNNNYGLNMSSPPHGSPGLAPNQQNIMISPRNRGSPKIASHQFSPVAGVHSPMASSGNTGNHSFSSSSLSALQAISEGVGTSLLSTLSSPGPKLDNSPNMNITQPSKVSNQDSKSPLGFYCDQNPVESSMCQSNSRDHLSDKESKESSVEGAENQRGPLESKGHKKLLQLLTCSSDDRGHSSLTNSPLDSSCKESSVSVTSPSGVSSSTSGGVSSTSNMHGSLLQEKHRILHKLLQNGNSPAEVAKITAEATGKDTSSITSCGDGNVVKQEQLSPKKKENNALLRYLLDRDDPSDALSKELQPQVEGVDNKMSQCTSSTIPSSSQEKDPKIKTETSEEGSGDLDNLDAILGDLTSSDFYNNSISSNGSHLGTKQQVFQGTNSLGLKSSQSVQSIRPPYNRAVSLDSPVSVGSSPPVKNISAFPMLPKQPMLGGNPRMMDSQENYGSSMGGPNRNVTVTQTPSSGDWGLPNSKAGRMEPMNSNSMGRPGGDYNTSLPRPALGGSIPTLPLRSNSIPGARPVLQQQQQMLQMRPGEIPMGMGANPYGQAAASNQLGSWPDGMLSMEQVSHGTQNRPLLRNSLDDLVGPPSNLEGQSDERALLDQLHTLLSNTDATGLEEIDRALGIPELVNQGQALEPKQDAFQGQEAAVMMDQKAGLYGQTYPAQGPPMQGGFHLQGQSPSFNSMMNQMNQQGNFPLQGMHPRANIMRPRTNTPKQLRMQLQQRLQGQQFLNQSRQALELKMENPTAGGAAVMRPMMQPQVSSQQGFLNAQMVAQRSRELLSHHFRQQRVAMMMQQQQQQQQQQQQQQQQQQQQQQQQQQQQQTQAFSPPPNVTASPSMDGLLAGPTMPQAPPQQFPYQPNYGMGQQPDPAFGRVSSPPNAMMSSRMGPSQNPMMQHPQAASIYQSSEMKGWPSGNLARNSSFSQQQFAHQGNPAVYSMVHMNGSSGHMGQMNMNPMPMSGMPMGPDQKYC
# [2] = system: transactivating tegument protein VP16 (Human herpesvirus 1), Gal4-VP16 luciferase reporter; assay: VP16 transactivation inhibitors, counter-screen for SRC3 inhibitor project, cell-based, luminescence, high throughput (AID 588794; in the data active = inhibition above about 30%); settings: mammalian cells, VP16-driven luciferase reporter luminescence; at 3.6 µM; stronger effect = higher value
# [3] = biological target: Nuclear receptor coactivator 1 (Homo sapiens) (UniProt Q15788); assay: SRC1 coactivator transcriptional activity inhibitors, confirmation, cell-based, luminescence, quadruplicate (AID 588820;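 active = mean inhibition above 46.68%, the untreated control wells mean plus 3 SD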;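 also: 0% = DMSO wells and 100% = gossypol 36 µM treated wells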); settings: HEK293 GAL4-SRC1 luciferase reporter, at 3.6 µM, stronger effect = higher value
# Sequence of Nuclear receptor coactivator 1 (Homo sapiens) (Q15788 whole entry, looked up, the tested form may be a part): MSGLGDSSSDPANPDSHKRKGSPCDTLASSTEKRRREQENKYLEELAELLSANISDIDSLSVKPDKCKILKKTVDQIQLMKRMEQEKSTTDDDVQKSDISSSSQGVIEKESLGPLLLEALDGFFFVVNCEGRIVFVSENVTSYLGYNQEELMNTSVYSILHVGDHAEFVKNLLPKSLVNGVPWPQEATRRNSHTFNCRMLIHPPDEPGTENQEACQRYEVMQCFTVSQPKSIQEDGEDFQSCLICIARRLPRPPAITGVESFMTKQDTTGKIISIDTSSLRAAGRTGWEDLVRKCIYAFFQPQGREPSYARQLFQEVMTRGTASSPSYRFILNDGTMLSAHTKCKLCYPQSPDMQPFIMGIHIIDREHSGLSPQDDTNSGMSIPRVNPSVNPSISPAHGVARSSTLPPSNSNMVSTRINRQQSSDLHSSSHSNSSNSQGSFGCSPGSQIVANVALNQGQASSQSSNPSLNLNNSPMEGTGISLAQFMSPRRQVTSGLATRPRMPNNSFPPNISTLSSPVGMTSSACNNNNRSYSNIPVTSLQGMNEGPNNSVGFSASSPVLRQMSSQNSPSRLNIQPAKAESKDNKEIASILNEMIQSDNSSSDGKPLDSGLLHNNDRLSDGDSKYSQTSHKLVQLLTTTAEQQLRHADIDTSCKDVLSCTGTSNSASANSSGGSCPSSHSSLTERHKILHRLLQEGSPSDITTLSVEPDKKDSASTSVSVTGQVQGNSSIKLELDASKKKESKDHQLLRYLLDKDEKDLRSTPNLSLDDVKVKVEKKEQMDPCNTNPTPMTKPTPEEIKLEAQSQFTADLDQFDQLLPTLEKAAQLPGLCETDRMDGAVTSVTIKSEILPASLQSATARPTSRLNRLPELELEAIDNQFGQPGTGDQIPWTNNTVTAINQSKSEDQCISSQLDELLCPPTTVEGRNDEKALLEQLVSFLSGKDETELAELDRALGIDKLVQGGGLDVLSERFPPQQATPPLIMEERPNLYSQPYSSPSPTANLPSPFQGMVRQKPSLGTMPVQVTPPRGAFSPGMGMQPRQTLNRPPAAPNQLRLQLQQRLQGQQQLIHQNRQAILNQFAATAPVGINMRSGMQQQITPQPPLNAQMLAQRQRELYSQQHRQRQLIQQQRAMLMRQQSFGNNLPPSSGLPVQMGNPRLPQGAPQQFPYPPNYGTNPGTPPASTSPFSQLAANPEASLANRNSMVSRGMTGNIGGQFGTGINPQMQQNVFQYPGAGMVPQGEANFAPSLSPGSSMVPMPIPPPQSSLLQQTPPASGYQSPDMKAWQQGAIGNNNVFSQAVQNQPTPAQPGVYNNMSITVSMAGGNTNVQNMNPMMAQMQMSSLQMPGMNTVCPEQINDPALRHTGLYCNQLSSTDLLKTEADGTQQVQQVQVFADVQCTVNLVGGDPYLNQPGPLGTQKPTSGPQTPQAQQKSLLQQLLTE
# [4] = VP16 transactivation inhibitors, counter-screen for SRC1 inhibitor project, cell-based, luminescence, high throughput (AID 588824; in the data active = inhibition above about 25%); settings: cell-based VP16 transactivation luciferase luminescence; at 3.6 µM; stronger effect = higher value
# [5] = StAR promoter reporter inhibitors, counter-screen for LRH-1 inverse agonist project, cell-based, luminescence, high throughput (AID 651611; in the data active = inhibition above about 28%); settings: StAR promoter luciferase reporter counterscreen, at 3.6 µM, stronger effect = higher value
# [6] = biological target: Nuclear receptor subfamily 5 group A member 2 (Homo sapiens) (UniProt O00482); assay: LRH-1 (NR5A2) inverse agonists, retest, confirmation, cell-based, luminescence (AID 651613; in the data active = inhibition above about 42%;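 also: HEK293T cells co-transfected with LRH-1 and StAR promoter luciferase reporter; 0% = vehicle wells and 100% = parental cells lacking receptor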); settings: cell-based LRH-1 luciferase reporter, inverse agonism; at 3.6 µM; stronger effect = higher value
# Sequence of Nuclear receptor subfamily 5 group A member 2 (Homo sapiens) (O00482 whole entry, looked up): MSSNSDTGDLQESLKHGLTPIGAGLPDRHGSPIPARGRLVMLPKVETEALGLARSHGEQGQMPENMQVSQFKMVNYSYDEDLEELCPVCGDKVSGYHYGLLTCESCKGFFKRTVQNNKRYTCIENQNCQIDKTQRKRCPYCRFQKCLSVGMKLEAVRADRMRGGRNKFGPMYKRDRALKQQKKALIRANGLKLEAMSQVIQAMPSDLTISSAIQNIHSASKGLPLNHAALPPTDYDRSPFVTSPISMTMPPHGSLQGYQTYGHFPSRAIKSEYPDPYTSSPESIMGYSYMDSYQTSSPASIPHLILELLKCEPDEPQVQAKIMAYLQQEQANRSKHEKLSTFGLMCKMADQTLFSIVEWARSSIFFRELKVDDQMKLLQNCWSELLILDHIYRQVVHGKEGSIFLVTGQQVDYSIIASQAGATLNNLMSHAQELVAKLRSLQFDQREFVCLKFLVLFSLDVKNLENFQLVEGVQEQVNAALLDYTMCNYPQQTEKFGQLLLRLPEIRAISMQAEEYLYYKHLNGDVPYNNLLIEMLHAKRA
# [7] = biological target: Steroidogenic factor 1 (Homo sapiens) (UniProt Q13285); assay: SF1 (NR5A1) inverse agonists, counter-screen for LRH-1 inverse agonist project, cell-based, luminescence, high throughput (AID 651614; in the data active = inhibition above about 44%;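 also: cells cotransfected with StAR promoter reporter and SF1 expression vector; 0% = vehicle on cells with receptor and 100% = vehicle on cells lacking receptor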); settings: cell-based SF1 luciferase reporter, at 3.6 µM, stronger effect = higher value
# Sequence of Steroidogenic factor 1 (Homo sapiens) (Q13285 whole entry, looked up, the tested form may be a part): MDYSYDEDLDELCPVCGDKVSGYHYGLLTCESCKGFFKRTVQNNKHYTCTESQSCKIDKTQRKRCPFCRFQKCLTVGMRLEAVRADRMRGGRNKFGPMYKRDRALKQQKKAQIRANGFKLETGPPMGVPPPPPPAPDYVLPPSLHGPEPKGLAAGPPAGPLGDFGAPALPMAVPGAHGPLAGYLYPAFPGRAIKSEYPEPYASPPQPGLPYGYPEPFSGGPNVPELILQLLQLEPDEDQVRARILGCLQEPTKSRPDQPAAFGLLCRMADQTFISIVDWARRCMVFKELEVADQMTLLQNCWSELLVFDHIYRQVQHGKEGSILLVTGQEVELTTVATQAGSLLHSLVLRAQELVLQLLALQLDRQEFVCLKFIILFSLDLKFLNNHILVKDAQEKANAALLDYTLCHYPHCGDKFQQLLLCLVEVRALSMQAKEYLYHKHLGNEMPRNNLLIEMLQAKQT
# [8] = VP16 transactivation reporter inhibitors, counter-screen for LRH-1 inverse agonist project, cell-based, luminescence, high throughput (AID 651615; in the data active = inhibition above about 33%); settings: Gal4-VP16 luciferase reporter cells, at 3.6 µM, stronger effect = higher value
Compound,inhibition [1],inhibition [2],inhibition [3],inhibition [4],inhibition [5],inhibition [6],inhibition [7],inhibition [8]
O=C(Nc1ccon1)c1nc[nH]c1C(=O)NCc1ccccc1,35.1%,52.7% (active),27.6%,53.3% (active),50.5% (active),58.4% (active),51% (active),68% (active)
Cc1cc(/C=N/n2cnnc2)c(C)n1-c1ccc(OCc2ccc(Cl)cc2Cl)cc1,19.7%,43.4% (active),8.2%,37.6% (active),36.5% (active),67% (active),68.7% (active),62.3% (active)
COc1cccc(/C=N/Nc2ccc(C(=O)O)cc2)c1O,68% (active),63.8% (active),12.8%,64.4% (active),68.7% (active),68.3% (active),73% (active),68.7% (active)
COc1ccc(-c2oc3ccc(N4CCOCC4)cc3c2C#CCO)cc1,10.8%,21.3%,-22.7%,18.5%,54.3% (active),55.7% (active),62% (active),53.4% (active)
C=C1C(=O)C23C(O)C1CCC2C12CCCC(C)(COC(C)=O)C1C(O)C3(O)OC2 (stereo not drawn),66.6% (active),58.3% (active),20.7%,57.9% (active),71.9% (active),63.7% (active),74.4% (active),82.5% (active)
O=C(Nc1ccc(N2CCN(C(=O)c3ccccc3)CC2)cc1)c1ccc2c(c1)OCO2,36.9%,66.7% (active),37.4%,57.1% (active),50.2% (active),64% (active),73.8% (active),70.5% (active)
Oc1cccc2cc(Nc3ccccc3)cnc12,60.4% (active),63.3% (active),25.3%,70.1% (active),65.5% (active),99.5% (active),84.8% (active),88% (active)
c1ccc(-c2nnc(-c3ccccn3)nc2NC2CCCCC2)cc1,70.2% (active),14.8%,49.1% (active),18.8%,82.6% (active),88.9% (active),74.7% (active),45.4% (active)
COc1ccccc1N1CCN(Cc2cc(Br)c(O)c3ncccc23)CC1,21.4%,3.52%,-1.06%,-1.42%,23.9%,23.9%,42.8% (active),21.7%
CCN(CC)c1ccc2nc3ccc(N)cc3[n+](-c3ccccc3)c2c1,81.2% (active),79.9% (active),52.3% (active),81.5% (active),75.2% (active),111% (active),89.2% (active),92.6% (active)
CCN(CC)c1ccc(/C=C/c2ccc3ccc(OC)cc3[n+]2CC)cc1,50.1% (active),74.8% (active),42.6%,74.5% (active),67.8% (active),96.4% (active),90.8% (active),84.1% (active)
NCCCNc1nc(N)c([N+](=O)[O-])c(NC2CCCCC2)n1,62.2% (active),42.4% (active),7.71%,27.1% (active),84.7% (active),98.5% (active),82.5% (active),88.1% (active)
N=c1c2c(n(Cc3ccc(Br)cc3)c3c1CCC3)CCCC2,51.3% (active),67.7% (active),45.7%,70.5% (active),60.2% (active),111% (active),86.3% (active),89.9% (active)
COc1ccc(-[n+]2c(C)cc(/C=C3\Sc4ccccc4N3C)cc2C)cc1,74.4% (active),83.5% (active),47.5% (active),78.8% (active),74.5% (active),106% (active),90% (active),87.4% (active)
CC[n+]1ccccc1/C=C1\Sc2ccc(C)cc2N1C,25.7%,64.6% (active),23.8%,67.7% (active),40% (active),75.7% (active),70.3% (active),74.5% (active)
Nc1ccc(S(=O)(=O)NNC(=O)C(=O)NNc2ccccc2)cc1,12.2%,8.16%,-15.5%,18.5%,5.29%,18.9%,17.6%,39.2% (active)
